“And” between values parts separate entries of the source, which are not always exact repeats. Equal values may be shown once. Inconclusive results are not listed. The source holds several records for some structures; these can differ, active in one and inactive in another. The source made the active and inactive calls. The calls were made as follows, unless noted: active = hit-call score of the fitted dose curve at least 0.9, where 1 is the maximum; inconclusive = response in the unintended direction; inactive = score below 0.9.
How the values were obtained:
[1] = target: Estrogen receptor (Homo sapiens) (UniProt P03372); experiment: ATG_ERa_TRANS: Attagene TRANS-FACTORIAL HepG2 Assay for human Estrogen Receptor alpha (ERa) (AID 2282970); details: HepG2 Attagene TRANS ERa GAL4 reporter, mRNA
Outline: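 Transfected HepG2 cells carrying GAL4-UAS-driven reporter units were dosed for 24 hours. Total RNA was reverse-transcribed, reporter sequences PCR-amplified, FAM-labelled, HpaI-digested and resolved by capillary electrophoresis. Increases over DMSO control defined activity.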

[2] = target: Steroid hormone receptor ERR1 (Homo sapiens) (UniProt P11474); experiment: ATG_ERRa_TRANS: Attagene TRANS-FACTORIAL HepG2 Assay for human Estrogen-Related Receptor alpha (ERRa) (AID 2282971); details: HepG2 Attagene TRANS reporter, ERRa transactivation
Outline: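 HepG2 cells were transiently transfected with multiple GAL4-UAS reporter units, then dosed with compound for 24 h. Total RNA was reverse-transcribed, reporter cDNA PCR-amplified and fluorescently labelled, and fragments resolved by capillary electrophoresis; induction was compared with DMSO.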

[3] = target: X-box-binding protein 1 (Homo sapiens) (UniProt P17861); experiment: ATG_Xbp1_CIS: Attagene CIS-FACTORIAL HepG2 Assay for human X-box Binding Protein 1 (XBP1) (AID 2282972; active = hit-call score of the fitted dose curve at least 0.9, where 1 is the maximum; inactive = score below 0.9); details: HepG2 XBP1 cis-element reporter, Attagene multiplex; actives raise or lower the signal
Outline: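 Reporter transcripts were quantified by RT-PCR with fluorescent primer extension and capillary electrophoresis after 24 h chemical exposure. Cells: transiently transfected HepG2 carrying cis-regulated reporter constructs; data fitted bidirectionally relative to DMSO.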

[4] = ATG_M_19_TRANS: Attagene TRANS-FACTORIAL HepG2 Assay for M19 Transcription Factor (Internal Marker) (AID 2282974); details: HepG2 Attagene TRANS-FACTORIAL M19 internal marker reporter
Outline: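 Multiplexed TRANS format: HepG2 liver cells bearing transient GAL4-UAS reporter units, chemical treatment 24 h, reporter transcripts quantified by RT-PCR plus capillary electrophoresis. DMSO defines baseline.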

[5] = target: Estrogen-related receptor gamma (Homo sapiens) (UniProt P62508); experiment: ATG_ERRg_TRANS: Attagene TRANS-FACTORIAL HepG2 Assay for human Estrogen-Related Receptor gamma (ERRg) (AID 2282977); details: HepG2 Attagene TRANS reporter, ERRg transactivation;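 also: hits increase reporter signal over DMSO so potencies reflect activators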
Outline: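 Induction of reporter transcripts through a chimeric NR-Gal4 protein is quantified in transfected human HepG2 liver cells after 24 h chemical exposure, using RT-PCR with capillary electrophoresis detection and DMSO as baseline.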

[6] = target: Glucocorticoid receptor (Homo sapiens) (UniProt P04150); experiment: ATG_GR_TRANS: Attagene TRANS-FACTORIAL HepG2 Assay for human Glucocorticoid Receptor (GR) (AID 2282978); details: HepG2 Attagene TRANS GR reporter, mRNA transcription;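 also: activators score as hits since higher reporter transcript over DMSO is fitted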
Outline: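 Transiently transfected HepG2 cells express chimeric NR-GAL4 proteins acting on GAL4-UAS reporter units. Compounds are applied for 24 h. mRNA induction over DMSO is measured by capillary electrophoresis.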

[7] = target: Bile acid receptor (Homo sapiens) (UniProt Q96RI1); experiment: ATG_FXR_TRANS: Attagene TRANS-FACTORIAL HepG2 Assay for Farnesoid X Receptor (FXR) (AID 2282979); details: HepG2 Attagene TRANS FXR-GAL4 reporter transcription;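 also: hits raise reporter mRNA above DMSO so AC50 marks FXR activation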
Outline: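 Chimeric FXR-GAL4 activity in transiently transfected human HepG2 liver cells is scored as induction of reporter mRNA after 24 h of dosing. Detection uses RT-PCR with fluorescent labelling and capillary electrophoresis, with DMSO serving as baseline.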

[8] = target: Nuclear receptor subfamily 4 group A member 2 (Homo sapiens) (UniProt P43354); experiment: ATG_NURR1_TRANS: Attagene TRANS-FACTORIAL HepG2 Assay for human Nuclear Receptor Related Protein 1 (NURR1) (AID 2282985); details: HepG2 Attagene TRANS reporter, mRNA readout
Outline: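 Endpoint: reporter mRNA increase relative to DMSO. HepG2 cells transfected with reporter units, treated 24 h; RNA processed by RT-PCR, labelling, HpaI digestion and capillary electrophoresis.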

[9] = target: Transcriptional activator Myb (Homo sapiens) (UniProt P10242); experiment: ATG_Myb_CIS: Attagene CIS-FACTORIAL HepG2 Assay for human Myeloblastosis (Myb) Proto-Oncogene Transcription Factor (AID 2282986; active = hit-call score of the fitted dose curve at least 0.9, where 1 is the maximum; inactive = score below 0.9); details: HepG2 Attagene CIS-FACTORIAL Myb reporter transcription; actives raise or lower the signal
Outline: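 Using HepG2 liver cells bearing transiently transfected cis-promoter reporter constructs, the assay measures induction or loss of reporter mRNA after 24 hours of dosing. Detection used fluorescently labeled RT-PCR products separated by capillary electrophoresis.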

[10] = target: Nuclear respiratory factor 1 (Homo sapiens) (UniProt Q16656); experiment: ATG_NRF1_CIS: Attagene CIS-FACTORIAL HepG2 Assay for human Nuclear Respiratory Factor 1 (NRF1) Orphan Gene (AID 2282987; active = hit-call score of the fitted dose curve at least 0.9, where 1 is the maximum; inactive = score below 0.9); details: HepG2 NRF1 cis-element reporter, Attagene multiplex; actives raise or lower the signal
Outline: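 Reporter mRNA induction or loss in HepG2 cells after 24 h dosing; cis-regulated reporter constructs report endogenous transcription-factor activity. Quantified by RT-PCR/capillary electrophoresis fluorescence, DMSO-referenced.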

[11] = ATG_NFI_CIS: Attagene CIS-FACTORIAL HepG2 Assay for human Nuclear Factor I (NFI) (AID 2282989; active = hit-call score of the fitted dose curve at least 0.9, where 1 is the maximum; inactive = score below 0.9); details: HepG2 cis-regulatory reporter, NFI response element transcription; actives raise or lower the signal
Outline: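 After transient transfection of HepG2 with cis-promoter reporter constructs and 24 h dosing, RNA is reverse-transcribed, amplified, 6-FAM end-labelled and HpaI-digested before capillary analysis. Bidirectional curve fitting against DMSO.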

[12] = target: Hepatocyte nuclear factor 4-alpha (Homo sapiens) (UniProt P41235); experiment: ATG_HNF4a_TRANS: Attagene TRANS-FACTORIAL HepG2 Assay for human Hepatocyte Nuclear Factor 4 alpha (HNF4a) (AID 2282982); details: HepG2 HNF4a transactivation reporter, mRNA readout
Outline: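 Endpoint reflects transcriptional activation of a GAL4-UAS reporter by an HNF4a-GAL4 chimera in transfected HepG2 cells, 24 h post-dosing. Fluorescence from RT-PCR products separated by capillary electrophoresis; DMSO baseline.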

[13] = ATG_M_06_TRANS: Attagene TRANS-FACTORIAL HepG2 Assay for M06 Transcription Factor (Internal Marker) (AID 2282983); details: HepG2 Attagene TRANS M06 internal marker reporter
Outline: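 Human liver HepG2 cells bearing transiently transfected chimeric NR-GAL4 reporter units were treated with chemicals for 24 h. Total RNA was reverse-transcribed, reporter sequences amplified and labelled, then quantified by capillary electrophoresis. Activity was fitted upward relative to DMSO.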

[14] = target: Oxysterols receptor LXR-alpha (Homo sapiens) (UniProt Q13133); experiment: ATG_LXRa_TRANS: Attagene TRANS-FACTORIAL HepG2 Assay for human Liver X Receptor alpha (LXRa) (AID 2282980); details: HepG2 Attagene TRANS reporter, LXRa transactivation
Outline: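 Transient HepG2 transfectants, 24 h dosing, RT-PCR/CE mRNA reporter quantitation; gain-of-signal vs DMSO.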

[15] = target: Oxysterols receptor LXR-beta (Homo sapiens) (UniProt P55055); experiment: ATG_LXRb_TRANS: Attagene TRANS-FACTORIAL HepG2 Assay for human Liver X Receptor beta (LXRb) (AID 2282981); details: HepG2 Attagene TRANS GAL4-LXRb reporter, mRNA
Outline: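 Multiplexed reporter assay, HepG2, 24 h dosing. Fluorescence of labelled RT-PCR products after capillary electrophoresis gives transcript level; positive fitting direction relative to DMSO.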

[16] = ATG_M_32_TRANS: Attagene TRANS-FACTORIAL HepG2 Assay for M32 Transcription Factor (Internal Marker) (AID 2282984); details: HepG2 Attagene TRANS M32 internal marker reporter;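 also: transcript level of a background control reporter unit measured by RT-PCR and capillary electrophoresis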
Outline: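 Internal-marker readout from a multiplexed transcription reporter panel. HepG2 cells were transfected with GAL4-UAS reporter units, treated 24 hours, and reporter transcript levels determined by fluorescence after RT-PCR and capillary separation.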

[17] = target: Nuclear receptor subfamily 1 group I member 3 (Homo sapiens) (UniProt Q14994); experiment: ATG_CAR_TRANS: Attagene TRANS-FACTORIAL HepG2 Assay for human Constitutive Androstane Receptor (CAR) (AID 2282969); details: HepG2 Attagene TRANS-FACTORIAL CAR reporter;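 also: activators raise reporter mRNA above DMSO so AC50 marks induction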
Outline: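 Transiently transfected HepG2, multiplex TRANS reporters (CAR-Gal4 chimera driving GAL4-UAS reporter). 24 h dosing. Readout: reporter transcript by RT-PCR + capillary electrophoresis, fluorescence intensity; positive direction vs DMSO.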

[18] = ATG_GAL4_TRANS: Attagene TRANS-FACTORIAL HepG2 Assay for GAL4 (Internal Marker) (AID 2282976); details: HepG2 Attagene TRANS GAL4 internal marker reporter
Outline: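 Fluorescence from capillary electrophoresis of labelled RT-PCR products quantifies reporter mRNA induction after 24 h dosing of HepG2 cells carrying transfected GAL4-UAS reporter transcription units. Vehicle DMSO serves as baseline.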

Measured: AC50

Sequence of Glucocorticoid receptor (Homo sapiens) (P04150 whole entry, looked up, the tested form may be a part): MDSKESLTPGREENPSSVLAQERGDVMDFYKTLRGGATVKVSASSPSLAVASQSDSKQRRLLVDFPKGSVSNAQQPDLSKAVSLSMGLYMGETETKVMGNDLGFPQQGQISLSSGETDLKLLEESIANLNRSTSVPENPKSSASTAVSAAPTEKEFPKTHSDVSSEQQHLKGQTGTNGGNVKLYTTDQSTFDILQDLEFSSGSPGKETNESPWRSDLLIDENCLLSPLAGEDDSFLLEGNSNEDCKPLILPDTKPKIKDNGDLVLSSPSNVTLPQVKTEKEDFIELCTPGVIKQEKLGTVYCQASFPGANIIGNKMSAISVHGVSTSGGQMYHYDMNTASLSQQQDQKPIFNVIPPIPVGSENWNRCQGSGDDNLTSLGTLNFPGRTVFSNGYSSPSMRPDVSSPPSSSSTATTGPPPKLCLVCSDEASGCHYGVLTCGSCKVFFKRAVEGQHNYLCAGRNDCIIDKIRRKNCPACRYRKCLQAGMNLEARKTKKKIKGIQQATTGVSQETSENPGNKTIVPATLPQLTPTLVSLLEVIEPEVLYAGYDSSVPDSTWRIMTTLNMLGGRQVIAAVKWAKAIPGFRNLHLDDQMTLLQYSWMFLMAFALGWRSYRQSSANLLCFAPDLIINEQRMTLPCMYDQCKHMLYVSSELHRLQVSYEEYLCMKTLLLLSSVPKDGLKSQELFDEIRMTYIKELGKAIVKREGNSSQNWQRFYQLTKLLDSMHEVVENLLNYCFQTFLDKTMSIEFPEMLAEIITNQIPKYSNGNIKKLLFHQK
Sequence of Nuclear receptor subfamily 4 group A member 2 (Homo sapiens) (P43354 whole entry, looked up): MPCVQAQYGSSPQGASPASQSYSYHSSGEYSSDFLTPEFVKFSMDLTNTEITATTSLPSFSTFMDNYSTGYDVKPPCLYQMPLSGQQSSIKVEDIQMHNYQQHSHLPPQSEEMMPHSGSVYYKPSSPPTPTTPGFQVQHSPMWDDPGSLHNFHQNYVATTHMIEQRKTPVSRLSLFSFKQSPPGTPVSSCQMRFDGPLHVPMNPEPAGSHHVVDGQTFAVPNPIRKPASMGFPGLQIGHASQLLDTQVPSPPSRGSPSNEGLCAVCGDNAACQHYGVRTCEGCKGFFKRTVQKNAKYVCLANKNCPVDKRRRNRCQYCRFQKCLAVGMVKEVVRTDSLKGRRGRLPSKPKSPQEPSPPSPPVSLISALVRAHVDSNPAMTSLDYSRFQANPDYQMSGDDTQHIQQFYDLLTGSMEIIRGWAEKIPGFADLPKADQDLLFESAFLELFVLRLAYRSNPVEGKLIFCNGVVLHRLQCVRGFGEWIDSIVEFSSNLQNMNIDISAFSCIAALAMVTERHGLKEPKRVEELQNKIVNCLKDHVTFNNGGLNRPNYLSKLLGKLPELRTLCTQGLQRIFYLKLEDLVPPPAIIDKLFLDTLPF
Sequence of X-box-binding protein 1 (Homo sapiens) (P17861 whole entry, looked up): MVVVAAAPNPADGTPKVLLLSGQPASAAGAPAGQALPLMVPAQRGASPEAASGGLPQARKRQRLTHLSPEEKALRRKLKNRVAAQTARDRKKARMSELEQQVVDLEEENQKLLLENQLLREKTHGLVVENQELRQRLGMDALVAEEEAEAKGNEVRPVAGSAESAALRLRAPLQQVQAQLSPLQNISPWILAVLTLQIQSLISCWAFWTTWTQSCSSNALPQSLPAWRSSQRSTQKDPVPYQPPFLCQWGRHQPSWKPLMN
Sequence of Bile acid receptor (Homo sapiens) (Q96RI1 whole entry, looked up, the tested form may be a part): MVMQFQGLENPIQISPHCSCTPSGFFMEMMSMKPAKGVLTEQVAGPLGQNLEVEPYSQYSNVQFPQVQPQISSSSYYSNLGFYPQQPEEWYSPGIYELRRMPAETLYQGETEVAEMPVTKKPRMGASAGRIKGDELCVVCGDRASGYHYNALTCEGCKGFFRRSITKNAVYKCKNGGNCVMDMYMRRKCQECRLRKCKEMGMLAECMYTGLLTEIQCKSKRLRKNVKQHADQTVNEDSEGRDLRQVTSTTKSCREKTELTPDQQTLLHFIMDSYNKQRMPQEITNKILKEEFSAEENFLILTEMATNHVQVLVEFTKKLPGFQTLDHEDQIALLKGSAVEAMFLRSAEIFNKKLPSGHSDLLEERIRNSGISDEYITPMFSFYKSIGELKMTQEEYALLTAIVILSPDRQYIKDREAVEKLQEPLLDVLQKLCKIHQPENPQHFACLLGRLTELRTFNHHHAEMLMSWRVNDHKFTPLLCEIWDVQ
Sequence of Estrogen-related receptor gamma (Homo sapiens) (P62508 whole entry, looked up, the tested form may be a part): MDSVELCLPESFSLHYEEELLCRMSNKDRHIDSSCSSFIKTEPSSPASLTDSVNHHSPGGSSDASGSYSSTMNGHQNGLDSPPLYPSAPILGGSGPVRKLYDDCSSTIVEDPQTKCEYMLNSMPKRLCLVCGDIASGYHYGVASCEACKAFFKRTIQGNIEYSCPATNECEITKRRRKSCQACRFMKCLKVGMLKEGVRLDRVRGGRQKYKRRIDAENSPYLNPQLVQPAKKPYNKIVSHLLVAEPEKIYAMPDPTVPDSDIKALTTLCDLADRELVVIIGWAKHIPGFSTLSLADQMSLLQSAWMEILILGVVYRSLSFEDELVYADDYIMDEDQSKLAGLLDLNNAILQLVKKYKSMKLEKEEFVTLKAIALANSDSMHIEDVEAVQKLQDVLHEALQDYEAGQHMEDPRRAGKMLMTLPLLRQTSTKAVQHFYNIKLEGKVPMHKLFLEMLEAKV
Sequence of Transcriptional activator Myb (Homo sapiens) (P10242 whole entry, looked up): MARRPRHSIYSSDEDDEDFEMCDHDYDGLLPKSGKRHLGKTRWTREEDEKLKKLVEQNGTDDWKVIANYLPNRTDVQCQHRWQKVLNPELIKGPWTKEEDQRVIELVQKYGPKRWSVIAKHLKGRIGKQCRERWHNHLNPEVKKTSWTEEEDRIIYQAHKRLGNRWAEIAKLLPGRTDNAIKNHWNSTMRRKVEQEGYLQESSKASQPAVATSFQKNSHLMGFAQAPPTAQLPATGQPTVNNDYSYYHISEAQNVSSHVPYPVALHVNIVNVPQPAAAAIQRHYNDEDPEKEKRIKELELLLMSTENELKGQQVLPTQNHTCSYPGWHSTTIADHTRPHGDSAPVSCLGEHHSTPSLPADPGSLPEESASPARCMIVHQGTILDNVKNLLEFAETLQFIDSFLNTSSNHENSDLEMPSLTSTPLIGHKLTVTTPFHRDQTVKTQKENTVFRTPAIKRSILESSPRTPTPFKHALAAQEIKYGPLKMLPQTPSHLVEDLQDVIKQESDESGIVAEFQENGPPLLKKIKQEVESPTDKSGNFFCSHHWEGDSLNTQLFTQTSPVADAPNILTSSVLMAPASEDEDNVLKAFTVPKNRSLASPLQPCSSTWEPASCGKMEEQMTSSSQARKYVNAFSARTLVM
Sequence of Nuclear respiratory factor 1 (Homo sapiens) (Q16656 whole entry, looked up): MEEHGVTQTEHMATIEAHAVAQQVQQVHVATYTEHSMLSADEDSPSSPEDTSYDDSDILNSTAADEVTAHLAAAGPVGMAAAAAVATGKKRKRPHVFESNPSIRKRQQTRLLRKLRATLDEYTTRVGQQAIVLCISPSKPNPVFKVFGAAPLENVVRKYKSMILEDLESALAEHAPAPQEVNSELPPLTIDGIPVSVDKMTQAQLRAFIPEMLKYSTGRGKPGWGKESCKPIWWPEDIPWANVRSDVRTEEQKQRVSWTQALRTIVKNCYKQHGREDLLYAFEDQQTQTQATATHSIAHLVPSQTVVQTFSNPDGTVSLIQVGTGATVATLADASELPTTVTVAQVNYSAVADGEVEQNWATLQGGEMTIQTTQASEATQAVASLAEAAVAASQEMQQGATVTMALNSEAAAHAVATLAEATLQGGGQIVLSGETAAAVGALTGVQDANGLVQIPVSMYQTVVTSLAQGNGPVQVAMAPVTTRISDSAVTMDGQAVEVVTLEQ
Sequence of Oxysterols receptor LXR-beta (Homo sapiens) (P55055 whole entry, looked up, the tested form may be a part): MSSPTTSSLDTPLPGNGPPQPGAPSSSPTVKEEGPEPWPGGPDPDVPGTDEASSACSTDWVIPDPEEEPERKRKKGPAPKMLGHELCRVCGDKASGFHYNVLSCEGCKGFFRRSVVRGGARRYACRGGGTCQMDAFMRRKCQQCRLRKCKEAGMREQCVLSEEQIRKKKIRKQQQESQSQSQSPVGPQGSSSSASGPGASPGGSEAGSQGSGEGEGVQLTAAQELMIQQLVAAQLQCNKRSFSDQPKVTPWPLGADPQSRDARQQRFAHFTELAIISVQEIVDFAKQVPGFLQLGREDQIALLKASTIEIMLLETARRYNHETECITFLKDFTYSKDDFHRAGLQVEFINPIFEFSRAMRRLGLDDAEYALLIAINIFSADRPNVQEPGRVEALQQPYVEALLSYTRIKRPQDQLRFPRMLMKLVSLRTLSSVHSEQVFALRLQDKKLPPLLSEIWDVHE
Sequence of Estrogen receptor (Homo sapiens) (P03372 whole entry, looked up, the tested form may be a part): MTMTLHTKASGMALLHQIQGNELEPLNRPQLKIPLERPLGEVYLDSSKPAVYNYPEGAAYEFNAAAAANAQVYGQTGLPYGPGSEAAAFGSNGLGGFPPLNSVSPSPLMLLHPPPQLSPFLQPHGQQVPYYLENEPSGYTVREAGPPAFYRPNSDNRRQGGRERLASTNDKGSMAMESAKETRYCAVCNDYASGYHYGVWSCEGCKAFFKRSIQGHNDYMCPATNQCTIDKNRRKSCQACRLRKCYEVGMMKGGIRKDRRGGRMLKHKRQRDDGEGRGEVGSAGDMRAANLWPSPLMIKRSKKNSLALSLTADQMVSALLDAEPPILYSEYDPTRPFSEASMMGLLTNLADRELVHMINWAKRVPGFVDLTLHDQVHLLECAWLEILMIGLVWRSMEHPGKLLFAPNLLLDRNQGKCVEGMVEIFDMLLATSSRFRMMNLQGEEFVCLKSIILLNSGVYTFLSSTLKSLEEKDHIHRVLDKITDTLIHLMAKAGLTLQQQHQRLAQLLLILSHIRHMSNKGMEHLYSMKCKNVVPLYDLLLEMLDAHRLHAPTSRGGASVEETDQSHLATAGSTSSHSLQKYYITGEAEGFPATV

FC1(F)C=CC(F)(F)C1(F)F
inactive: [1] | [2] | [3] | [4] | [5] | [6] | [7] | [8] | [9] | [10] | [11]

COC(=O)CC(C(C)=O)C(=O)OC (stereo not given)
inactive: [1] | [3] | [12] | [13] | [9] | [10] | [11]

C=C(c1ccc(C(=O)O)cc1)c1cc2c(cc1C)C(C)(C)CCC2(C)C
active: [1] 31.2 µM | [3] 16.9 µM | [9] 31 µM
inactive: [1] | [2] | [3] | [6] | [14] | [15] | [13] | [16] | [9] | [11]

O=C(NCc1ncc(C(F)(F)F)cc1Cl)c1c(Cl)cccc1Cl
inactive: [1] | [6] | [7] | [14] | [12] | [13] | [16] | [9] | [10] | [11]

CC1=NN(c2ccccc2)C(=O)C1
inactive: [4] | [6] | [7] | [15] | [13] | [16] | [9] | [10] | [11]

c1cnc2c(c1)ccc1cccnc12
active: [3] 158 µM | [10] 4.62 µM and 6.45 µM
inactive: [17] | [2] | [3] | [4] | [5] | [6] | [14] | [15] | [12] | [13] | [8] | [9] | [11]

CCCCCCCCCCCC(=O)O
inactive: [15] | [13] | [16] | [8] | [9] | [11]

Brc1ccc(Oc2ccc(Br)cc2Br)cc1
inactive: [2] | [3] | [4] | [7] | [14] | [15] | [9] | [10] | [11]

FC(F)(F)C(F)(F)C(F)(F)C(F)(F)I
inactive: [2] | [4] | [7] | [15] | [16] | [9] | [11]

CN(Cc1cnc2nc(N)nc(N)c2n1)c1ccc(C(=O)N[C@@H](CCC(=O)O)C(=O)O)cc1
inactive: [1] | [3] | [4] | [18] | [7] | [15] | [9] | [10] | [11]

O=CC(F)(F)C(F)(F)C(F)(F)F
inactive: [1] | [3] | [18] | [6] | [7] | [14] | [15] | [12] | [16] | [8] | [9] | [10] | [11]

O=C(C=C(O)C(F)(F)F)C(F)(F)F
inactive: [1] | [2] | [3] | [4] | [18] | [6] | [7] | [16] | [9] | [10] | [11]
